Measurements reported in paper PMC7862700, “An all-to-all approach to the identification of sequence-specific readers for epigenetic DNA modifications on cytosine”.

Legend:
Experiment in all cases: DAPPL (digital affinity profiling via proximity ligation, sequencing); 10 mM Tris-HCl pH 7.5, 50 mM NaCl, 1 mM DTT, 4% glycerol, room temperature, 30 min; GST-TFs on glutathione beads, 16-mer random dsDNA library, 0.1% formaldehyde crosslink after washing; high values mean tight binding
Details in all cases: protein: recombinant; tags: N-terminal GST; dsDNA, one strand shown
SPIC = target: T1, SPIC (Homo sapiens, UniProt Q8N5J4 1-248)
T1 sequence: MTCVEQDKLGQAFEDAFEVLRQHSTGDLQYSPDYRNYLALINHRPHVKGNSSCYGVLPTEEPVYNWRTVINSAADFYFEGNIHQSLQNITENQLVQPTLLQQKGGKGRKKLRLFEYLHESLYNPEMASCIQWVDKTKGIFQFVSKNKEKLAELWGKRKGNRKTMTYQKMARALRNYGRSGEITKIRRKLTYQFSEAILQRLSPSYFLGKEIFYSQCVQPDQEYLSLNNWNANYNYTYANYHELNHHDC
Method in brief: (§1)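 GST fusions of human transcription factors were expressed in yeast and captured with glutathione beads. Once given DNA barcodes and pooled alongside a tag-only sample, they were incubated for 30 min at room temperature with 200 nmole of a random double-stranded 16-mer DNA library in Tris/NaCl/DTT/glycerol buffer, then washed, crosslinked (0.1% formaldehyde), proximity-ligated, PCR-amplified and sequenced on an Illumina NextSeq500. The binding signal of each hexamer is its read frequency for a factor divided by its frequency for the tag-only sample.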

GABPA = target: T2, GABPA (Homo sapiens, UniProt Q06546 1-454)
T2 sequence: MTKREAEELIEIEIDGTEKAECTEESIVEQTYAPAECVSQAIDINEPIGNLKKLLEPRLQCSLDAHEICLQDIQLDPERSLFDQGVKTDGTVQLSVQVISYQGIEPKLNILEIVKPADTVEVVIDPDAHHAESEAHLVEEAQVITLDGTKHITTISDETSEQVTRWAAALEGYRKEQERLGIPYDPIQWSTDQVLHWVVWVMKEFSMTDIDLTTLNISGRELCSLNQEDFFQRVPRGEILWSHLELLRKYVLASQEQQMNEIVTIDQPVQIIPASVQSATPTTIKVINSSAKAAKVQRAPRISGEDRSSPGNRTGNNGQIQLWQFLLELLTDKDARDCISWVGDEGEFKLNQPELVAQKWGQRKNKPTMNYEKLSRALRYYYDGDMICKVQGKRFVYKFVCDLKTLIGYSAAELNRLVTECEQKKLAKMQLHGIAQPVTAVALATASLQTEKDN
Method in brief: as §1

ELK3 = target: T3, ELK3 (Homo sapiens, UniProt P41970 1-407)
T3 sequence: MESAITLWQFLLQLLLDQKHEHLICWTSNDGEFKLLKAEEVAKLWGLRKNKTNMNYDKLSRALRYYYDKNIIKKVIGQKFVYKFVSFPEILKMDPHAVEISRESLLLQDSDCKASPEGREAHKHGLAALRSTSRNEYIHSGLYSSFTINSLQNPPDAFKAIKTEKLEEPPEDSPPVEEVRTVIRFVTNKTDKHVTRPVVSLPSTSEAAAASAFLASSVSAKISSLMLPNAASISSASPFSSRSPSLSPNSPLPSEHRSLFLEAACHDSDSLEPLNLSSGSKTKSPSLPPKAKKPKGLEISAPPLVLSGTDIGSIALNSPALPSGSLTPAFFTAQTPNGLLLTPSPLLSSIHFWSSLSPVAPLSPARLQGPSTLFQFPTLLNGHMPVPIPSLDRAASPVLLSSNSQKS
Method in brief: as §1

FEV = target: T4, FEV (Homo sapiens, UniProt Q99581 1-238)
T4 sequence: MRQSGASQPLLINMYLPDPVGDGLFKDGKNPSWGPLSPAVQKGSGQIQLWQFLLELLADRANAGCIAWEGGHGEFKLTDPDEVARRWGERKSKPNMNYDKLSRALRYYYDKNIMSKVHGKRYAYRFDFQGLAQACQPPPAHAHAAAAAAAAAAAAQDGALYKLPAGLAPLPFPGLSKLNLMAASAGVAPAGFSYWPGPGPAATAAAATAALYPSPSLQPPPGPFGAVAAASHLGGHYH
Method in brief: as §1

ELF4 = ELF4 (Homo sapiens, UniProt Q99607 1-663)
Sequence of ELF4 (Q99607 whole entry): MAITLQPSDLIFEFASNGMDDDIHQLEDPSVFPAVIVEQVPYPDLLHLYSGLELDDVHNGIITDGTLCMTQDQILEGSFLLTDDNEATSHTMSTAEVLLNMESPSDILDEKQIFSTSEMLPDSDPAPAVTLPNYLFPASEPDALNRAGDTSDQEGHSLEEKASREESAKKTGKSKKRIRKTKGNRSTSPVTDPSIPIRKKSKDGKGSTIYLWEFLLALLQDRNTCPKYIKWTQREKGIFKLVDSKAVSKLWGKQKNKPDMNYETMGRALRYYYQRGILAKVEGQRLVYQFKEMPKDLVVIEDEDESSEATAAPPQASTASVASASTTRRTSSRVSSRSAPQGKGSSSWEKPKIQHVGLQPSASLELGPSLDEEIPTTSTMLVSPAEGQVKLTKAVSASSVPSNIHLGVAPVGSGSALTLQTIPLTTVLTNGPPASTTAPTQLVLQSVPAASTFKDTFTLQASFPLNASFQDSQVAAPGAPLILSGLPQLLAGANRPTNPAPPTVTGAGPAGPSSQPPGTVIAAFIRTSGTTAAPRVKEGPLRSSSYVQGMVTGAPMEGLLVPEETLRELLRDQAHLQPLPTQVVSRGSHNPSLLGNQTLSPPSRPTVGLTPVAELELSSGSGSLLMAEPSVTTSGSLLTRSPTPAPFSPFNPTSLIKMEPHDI
Method in brief: as §1

ELK4 = target: T5, ELK4 (Homo sapiens, UniProt P28324-2 1-405)
T5 sequence: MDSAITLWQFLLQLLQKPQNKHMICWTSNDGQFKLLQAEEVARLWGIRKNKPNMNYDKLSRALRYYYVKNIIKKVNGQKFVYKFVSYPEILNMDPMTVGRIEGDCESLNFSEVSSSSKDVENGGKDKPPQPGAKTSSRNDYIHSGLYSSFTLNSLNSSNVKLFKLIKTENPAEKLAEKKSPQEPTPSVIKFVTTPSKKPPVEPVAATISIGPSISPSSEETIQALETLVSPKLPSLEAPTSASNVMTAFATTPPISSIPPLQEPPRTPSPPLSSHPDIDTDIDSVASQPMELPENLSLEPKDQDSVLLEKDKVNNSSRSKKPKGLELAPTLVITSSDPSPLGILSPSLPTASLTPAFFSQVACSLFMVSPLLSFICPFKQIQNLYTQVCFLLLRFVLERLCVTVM
Method in brief: as §1

ETV6 = ETV6 (Homo sapiens, UniProt P41212 1-452)
Sequence of ETV6 (P41212 whole entry): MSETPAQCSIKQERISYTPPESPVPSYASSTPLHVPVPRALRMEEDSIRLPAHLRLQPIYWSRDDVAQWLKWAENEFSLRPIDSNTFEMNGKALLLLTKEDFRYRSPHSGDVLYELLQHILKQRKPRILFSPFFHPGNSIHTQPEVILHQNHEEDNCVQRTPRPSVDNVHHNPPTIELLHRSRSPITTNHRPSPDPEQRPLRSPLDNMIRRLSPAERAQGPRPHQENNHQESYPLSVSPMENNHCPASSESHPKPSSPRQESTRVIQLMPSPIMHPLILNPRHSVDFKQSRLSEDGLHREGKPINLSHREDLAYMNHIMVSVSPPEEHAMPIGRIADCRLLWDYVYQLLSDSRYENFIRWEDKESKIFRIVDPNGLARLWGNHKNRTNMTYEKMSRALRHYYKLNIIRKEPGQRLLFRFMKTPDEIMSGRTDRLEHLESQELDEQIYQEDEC
Method in brief: as §1

ELK1 = target: T6, ELK1 (Homo sapiens, UniProt P19419 1-428)
T6 sequence: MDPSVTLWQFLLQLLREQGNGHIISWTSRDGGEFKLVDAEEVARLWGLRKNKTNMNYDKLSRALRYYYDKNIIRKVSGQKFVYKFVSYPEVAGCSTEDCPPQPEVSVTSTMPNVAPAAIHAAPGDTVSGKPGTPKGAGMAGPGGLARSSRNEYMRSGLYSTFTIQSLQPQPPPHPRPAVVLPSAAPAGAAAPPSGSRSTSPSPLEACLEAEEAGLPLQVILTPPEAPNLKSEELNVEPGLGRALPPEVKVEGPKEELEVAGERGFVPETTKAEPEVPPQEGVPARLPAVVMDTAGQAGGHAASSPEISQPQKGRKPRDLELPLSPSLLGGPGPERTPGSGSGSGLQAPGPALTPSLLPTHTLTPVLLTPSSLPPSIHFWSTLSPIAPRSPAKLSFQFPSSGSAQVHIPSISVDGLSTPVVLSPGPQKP
Method in brief: as §1

ELF1 = ELF1 (Homo sapiens, UniProt P32519 1-619)
Sequence of ELF1 (P32519 whole entry): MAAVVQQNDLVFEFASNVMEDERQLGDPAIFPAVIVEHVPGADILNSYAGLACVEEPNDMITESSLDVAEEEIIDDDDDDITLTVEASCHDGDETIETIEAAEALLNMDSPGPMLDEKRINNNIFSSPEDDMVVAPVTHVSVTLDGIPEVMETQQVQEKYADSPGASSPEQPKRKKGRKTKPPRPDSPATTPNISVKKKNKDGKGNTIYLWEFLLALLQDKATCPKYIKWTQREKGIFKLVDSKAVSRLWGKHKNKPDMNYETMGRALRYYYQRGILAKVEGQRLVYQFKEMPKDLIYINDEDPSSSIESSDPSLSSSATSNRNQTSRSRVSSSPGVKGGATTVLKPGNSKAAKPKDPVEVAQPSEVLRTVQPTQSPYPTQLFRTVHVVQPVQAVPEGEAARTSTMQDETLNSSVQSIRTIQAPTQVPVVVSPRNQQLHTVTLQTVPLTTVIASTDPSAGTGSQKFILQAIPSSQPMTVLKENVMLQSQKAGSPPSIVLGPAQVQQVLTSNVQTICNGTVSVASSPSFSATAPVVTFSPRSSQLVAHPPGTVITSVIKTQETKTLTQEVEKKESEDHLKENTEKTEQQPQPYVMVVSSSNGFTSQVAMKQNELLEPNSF
Method in brief: as §1

EHF = target: T7, EHF (Homo sapiens, UniProt Q9NZC4 1-300)
T7 sequence: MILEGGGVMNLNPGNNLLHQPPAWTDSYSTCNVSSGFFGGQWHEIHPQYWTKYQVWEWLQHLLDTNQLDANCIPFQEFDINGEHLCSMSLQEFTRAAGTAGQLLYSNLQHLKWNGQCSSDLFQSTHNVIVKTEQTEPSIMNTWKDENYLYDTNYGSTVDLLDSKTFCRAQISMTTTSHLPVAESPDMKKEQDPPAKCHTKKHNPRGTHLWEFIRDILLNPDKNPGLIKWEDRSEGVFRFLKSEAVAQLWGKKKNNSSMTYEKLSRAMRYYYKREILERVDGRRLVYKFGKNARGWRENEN
Method in brief: as §1

ETV2 = target: T8, ETV2 (Homo sapiens, UniProt O00321 1-342)
T8 sequence: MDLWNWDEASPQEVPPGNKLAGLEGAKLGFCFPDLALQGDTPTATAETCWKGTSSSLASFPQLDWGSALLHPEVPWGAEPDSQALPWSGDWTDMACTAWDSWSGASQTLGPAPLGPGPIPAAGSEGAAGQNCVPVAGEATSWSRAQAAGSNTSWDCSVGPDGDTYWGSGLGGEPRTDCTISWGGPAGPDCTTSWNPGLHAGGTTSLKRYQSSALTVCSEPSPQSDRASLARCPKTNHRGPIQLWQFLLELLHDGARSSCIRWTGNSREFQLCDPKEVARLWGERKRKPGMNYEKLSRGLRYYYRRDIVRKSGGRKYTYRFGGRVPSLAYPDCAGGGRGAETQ
Method in brief: as §1

ELF3 = target: T9, ELF3 (Homo sapiens, UniProt P78545 1-371)
T9 sequence: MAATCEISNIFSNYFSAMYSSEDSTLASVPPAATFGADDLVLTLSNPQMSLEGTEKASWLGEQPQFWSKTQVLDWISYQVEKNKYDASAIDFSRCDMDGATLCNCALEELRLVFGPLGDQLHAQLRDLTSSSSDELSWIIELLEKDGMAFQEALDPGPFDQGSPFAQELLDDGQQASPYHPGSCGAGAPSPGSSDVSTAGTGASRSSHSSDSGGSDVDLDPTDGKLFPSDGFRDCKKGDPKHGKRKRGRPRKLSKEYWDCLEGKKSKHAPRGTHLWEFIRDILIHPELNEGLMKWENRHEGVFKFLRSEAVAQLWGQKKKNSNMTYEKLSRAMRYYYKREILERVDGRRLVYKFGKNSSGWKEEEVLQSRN
Method in brief: as §1

ETV1 = ETV1 (Homo sapiens, UniProt P50549 1-477)
Sequence of ETV1 (P50549 whole entry): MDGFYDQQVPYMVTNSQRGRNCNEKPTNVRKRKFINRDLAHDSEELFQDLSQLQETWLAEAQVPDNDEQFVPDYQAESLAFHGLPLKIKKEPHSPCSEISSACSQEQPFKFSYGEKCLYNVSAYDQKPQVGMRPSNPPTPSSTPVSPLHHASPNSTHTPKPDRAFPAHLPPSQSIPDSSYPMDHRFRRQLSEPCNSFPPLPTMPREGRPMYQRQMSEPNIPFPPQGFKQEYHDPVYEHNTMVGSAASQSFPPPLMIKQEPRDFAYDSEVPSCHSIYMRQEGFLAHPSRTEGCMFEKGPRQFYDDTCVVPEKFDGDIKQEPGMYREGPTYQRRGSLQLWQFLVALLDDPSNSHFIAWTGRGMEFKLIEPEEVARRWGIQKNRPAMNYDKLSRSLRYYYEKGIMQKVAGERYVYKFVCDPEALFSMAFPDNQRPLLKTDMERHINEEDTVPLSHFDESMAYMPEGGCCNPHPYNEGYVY
Method in brief: as §1

ERF = target: T10, ERF (Homo sapiens, UniProt P50548 1-548)
T10 sequence: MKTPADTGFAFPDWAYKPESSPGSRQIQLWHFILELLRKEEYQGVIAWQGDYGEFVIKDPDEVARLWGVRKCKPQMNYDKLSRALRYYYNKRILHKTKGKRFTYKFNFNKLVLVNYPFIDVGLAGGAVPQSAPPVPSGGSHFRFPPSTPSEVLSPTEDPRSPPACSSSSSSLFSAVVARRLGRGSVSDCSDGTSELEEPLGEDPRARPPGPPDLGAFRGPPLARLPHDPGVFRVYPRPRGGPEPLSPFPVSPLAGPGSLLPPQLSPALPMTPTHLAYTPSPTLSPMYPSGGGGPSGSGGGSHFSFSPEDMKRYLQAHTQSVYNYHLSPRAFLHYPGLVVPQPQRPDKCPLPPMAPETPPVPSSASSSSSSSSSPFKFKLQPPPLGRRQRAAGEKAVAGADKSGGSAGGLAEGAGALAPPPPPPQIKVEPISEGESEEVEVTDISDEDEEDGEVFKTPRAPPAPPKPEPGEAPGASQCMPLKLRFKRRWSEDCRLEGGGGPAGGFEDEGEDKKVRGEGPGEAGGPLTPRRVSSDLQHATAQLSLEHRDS
Method in brief: as §1

SPDEF = target: T11, SPDEF (Homo sapiens, UniProt O95238 1-335)
T11 sequence: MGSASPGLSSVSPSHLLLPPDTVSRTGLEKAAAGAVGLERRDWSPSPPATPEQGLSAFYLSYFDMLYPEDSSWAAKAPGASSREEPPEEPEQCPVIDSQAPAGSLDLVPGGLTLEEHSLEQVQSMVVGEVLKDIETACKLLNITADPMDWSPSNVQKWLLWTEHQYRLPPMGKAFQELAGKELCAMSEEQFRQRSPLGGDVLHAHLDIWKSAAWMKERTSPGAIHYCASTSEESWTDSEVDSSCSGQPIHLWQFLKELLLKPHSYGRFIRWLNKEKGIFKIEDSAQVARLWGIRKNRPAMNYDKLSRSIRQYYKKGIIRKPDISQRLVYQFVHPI
Method in brief: as §1

ELF5 = target: T12, ELF5 (Homo sapiens, UniProt Q9UKW6-2 1-255)
T12 sequence: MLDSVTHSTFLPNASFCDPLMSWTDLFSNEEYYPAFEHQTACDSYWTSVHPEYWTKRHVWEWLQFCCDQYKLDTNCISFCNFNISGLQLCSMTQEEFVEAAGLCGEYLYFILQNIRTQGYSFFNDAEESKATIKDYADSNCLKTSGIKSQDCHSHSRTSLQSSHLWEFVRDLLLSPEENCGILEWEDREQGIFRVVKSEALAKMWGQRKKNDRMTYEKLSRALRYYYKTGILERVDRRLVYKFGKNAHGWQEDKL
Method in brief: as §1

GATAGT
binding signal (SPIC): 1.01 fold enrichment (6-mer frequency, TF over GST control)

GCGCCG
binding signal (GABPA): 1.03 fold enrichment (6-mer frequency, TF over GST control)
binding signal (ELK3): 1.02 fold enrichment (6-mer frequency, TF over GST control)
binding signal (FEV): 1.05 fold enrichment (6-mer frequency, TF over GST control)
binding signal (SPIC): 1.1 fold enrichment (6-mer frequency, TF over GST control)
binding signal (ELF4): 1.03 fold enrichment (6-mer frequency, TF over GST control)
binding signal (ELK4): 1.03 fold enrichment (6-mer frequency, TF over GST control)
binding signal (ETV6): 1.05 fold enrichment (6-mer frequency, TF over GST control)

GCGCGT
binding signal (SPIC): 1 fold enrichment (6-mer frequency, TF over GST control)

ATCACG
binding signal (ELK1): 1.04 fold enrichment (6-mer frequency, TF over GST control)
binding signal (ELF1): 1.03 fold enrichment (6-mer frequency, TF over GST control)
binding signal (EHF): 1.08 fold enrichment (6-mer frequency, TF over GST control)
binding signal (SPIC): 1.04 fold enrichment (6-mer frequency, TF over GST control)
binding signal (ELK4): 1 fold enrichment (6-mer frequency, TF over GST control)
binding signal (ETV2): 1.07 fold enrichment (6-mer frequency, TF over GST control)
binding signal (ELF3): 1.01 fold enrichment (6-mer frequency, TF over GST control)
binding signal (ETV1): 1.02 fold enrichment (6-mer frequency, TF over GST control)
binding signal (ERF): 1.07 fold enrichment (6-mer frequency, TF over GST control)
binding signal (SPDEF): 1.07 fold enrichment (6-mer frequency, TF over GST control)
binding signal (ELF5): 1.02 fold enrichment (6-mer frequency, TF over GST control)

AGGGCC
binding signal (SPIC): 1.02 fold enrichment (6-mer frequency, TF over GST control)
binding signal (ELK4): 1.1 fold enrichment (6-mer frequency, TF over GST control)

CTGGCG
binding signal (SPIC): 1.09 fold enrichment (6-mer frequency, TF over GST control)

CTAGGG
binding signal (SPIC): 1.07 fold enrichment (6-mer frequency, TF over GST control)
